Most compounds without a hit are left out; they make up all but 2.4% or so of the library.
TLR9-MyD88 inh: blocks human TLR9 binding to MyD88. 340,000 compounds, 0.21% hits. AID 504734. CHO BLA complementation TLR9-MyD88, CCF4 FRET ratio. Q9NR96+Q99836. inhibition, % at 4.98 µM;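 active = inhibition above the mean over all tested compounds plus 3 SD, cut at about 21% in these data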;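 also: 0% = DMSO only wells and 100% = clavulanate BLA inhibitor control wells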
TMEM16A inh: inhibitors of mouse TMEM16A calcium-activated chloride channel | normalized B-score (activity score, 25-100; higher = stronger inhibition) at 10 µM | 310,000 compounds, 1.2% hits | HEK293 TMEM16A/YFP iodide influx fluorescence, ionomycin | Q8BHY3;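 active = ratio plate-corrected score three or more library SD toward inhibition, starting fluorescence score within five deviations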;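 also: score derived from kinetic fluorescence span divided by baseline fluorescence per well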
HTR2A ag: agonists of mouse serotonin 5-HT2A receptor (HTR2A); P35363; CHO-K1 mHTR2A beta-arrestin complementation, luminescence; percent of 30 µM serotonin response; activation, % at 7.6 µM; 360,000 compounds, 0.66% hits; AID 624169;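 active = activation above a run cutoff, the mean activation of all tested compounds plus 3 SD, cut at about 14% in these data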;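 also: 0% = plate median of compound wells and 100% = 30 µM serotonin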
NOD2 RIPK2 PPI: NOD2-RIPK2 protein interaction inhibition. CHO BLA complementation NOD2-RIPK2, CCF4 ratio. inhibition, % at 4.98 µM. 360,000 compounds, 0.38% hits. AID 624267; in the data active = inhibition above about 21%;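 also: 0% = vehicle only and 100% = reference blocker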
ANO1 activ: activators or potentiators of mouse TMEM16A chloride channel; Q8BHY3; HEK293 TMEM16A/YFP-H148Q/I152L, iodide quench fluorescence; hits give low values; B-score at 10 µM; 340,000 compounds, 0.3% hits;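 active = fluorescence-ratio B-score plate-corrected deviation score at least 3 library SD below zero, with starting fluorescence score within 5 deviations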;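 also: channel opened by trigger with iodide after compound preincubation; score built on the fluorescence ratio of max minus min over baseline; more negative score means more quench and so TMEM16A activation or potentiation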
TLR4 MyD88 comp: inhibitors of human TLR4-MyD88 binding; O00206+Q99836; HeLa CL3-4 TLR4/MyD88 BLA complementation, FRET ratio; inhibition, % at 8.4 µM; 200,000 compounds, 0.18% hits; AID 861; in the data active = inhibition above about 25%;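 also: 0% = vehicle and 100% = reference inhibitor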
OPRM1 ag: OPRM1 agonism in mouse HTR2A counterscreen | 2,300 compounds, 5.3% hits | U2OS OPRM1 beta-arrestin PathHunter, luminescence; DMSO 0%, DAMGO 9.3 µM 100% | shares compounds with HTR2A ag | activation, % at 9.3 µM | AID 624380;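 active = mean activation above the mean of DMSO-only wells plus 3 SD, cut at about 0.5% in these data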
HTR2A ag conf: mouse HTR2A agonism confirmed. 2,300 compounds, 19% hits. CHO-K1 PathHunter beta-arrestin recruitment, luminescence; DMSO 0%, 30 µM serotonin 100%. shares compounds with HTR2A ag. AID 624381. activation, % at 7.6 µM;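 active = mean activation across triplicates above the hit threshold derived in the original primary screen, cut at about 15% in these data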
An asterisk follows results filed as active.

Results for CCCC(=O)Nc1cccc(-c2nc3ccccc3c(=O)o2)c1 ?
TLR9-MyD88 inh: 0.4; TMEM16A inh: inactive; HTR2A ag: 15.0*; NOD2 RIPK2 PPI: -5.0; ANO1 activ: inactive; TLR4 MyD88 comp: -12.7; OPRM1 ag: -0.2; HTR2A ag conf: -1.3

What do the screens show for `O=C(CCN1CCN(c2ccccc2)CC1)N/N=C/c1ccc(O)c(O)c1O`?
TLR9-MyD88 inh: 3.7; HTR2A ag: 15.0*; NOD2 RIPK2 PPI: -8.0; ANO1 activ: inactive; TLR4 MyD88 comp: 13.7; OPRM1 ag: 0.1; HTR2A ag conf: 51.2*

What do the screens show for `Cc1ccc(CNC(=O)c2coc(=O)c3ccccc23)o1`?
TLR9-MyD88 inh: 5.1; TMEM16A inh: inactive; HTR2A ag: -4.9; NOD2 RIPK2 PPI: -15.2; ANO1 activ: inactive; TLR4 MyD88 comp: -12.4

Results for Cc1ccc(NC(=O)c2ccc(CSc3nnc(C)s3)cc2)cc1 ?
TLR9-MyD88 inh: -9.8; TMEM16A inh: inactive; HTR2A ag: -2.8; NOD2 RIPK2 PPI: 2.8; ANO1 activ: inactive; TLR4 MyD88 comp: -0.1

Results for Nc1nnc(-c2ccccc2[N+](=O)[O-])o1 ?
TLR9-MyD88 inh: -17.2; TMEM16A inh: inactive; HTR2A ag: 25.6*; NOD2 RIPK2 PPI: 2.4; ANO1 activ: inactive; TLR4 MyD88 comp: 8.6; OPRM1 ag: -0.4; HTR2A ag conf: -5.4

What do the screens show for `Cc1cc(C)nc(N2CCCC(C(=O)NCc3cccc(C(F)(F)F)c3)C2)n1` (configuration not stated)?
TLR9-MyD88 inh: -4.8; TMEM16A inh: inactive; HTR2A ag: 2.3; NOD2 RIPK2 PPI: -3.1; ANO1 activ: inactive; TLR4 MyD88 comp: -7.8

What do the screens show for `Cc1cc(C(=O)CSc2nnc(-c3ccc(F)cc3)o2)c(C)n1CC1COc2ccccc2O1` (configuration not stated)?
TLR9-MyD88 inh: 2.5; TMEM16A inh: inactive; HTR2A ag: 16.2*; NOD2 RIPK2 PPI: 7.6; ANO1 activ: inactive; TLR4 MyD88 comp: -16.9; OPRM1 ag: -0.5; HTR2A ag conf: 0.1

Results for COC(=O)c1cccc(CN2C(=O)C(C)Sc3ccc(C)cc32)c1 (configuration not stated) ?
HTR2A ag: 4.4; NOD2 RIPK2 PPI: 0.1

What do the screens show for `Cc1ccc(Cl)cc1N1CCN(S(C)(=O)=O)CC1`?
TLR9-MyD88 inh: 4.2; TMEM16A inh: inactive; HTR2A ag: 0.4; NOD2 RIPK2 PPI: 5.8; ANO1 activ: inactive; TLR4 MyD88 comp: 4.4

What do the screens show for `COc1ccc(NC(=O)CSc2ccc(-c3ccccn3)nn2)cc1OC`?
TLR9-MyD88 inh: -1.8; TMEM16A inh: inactive; HTR2A ag: 35.5*; NOD2 RIPK2 PPI: -12.2; ANO1 activ: inactive; TLR4 MyD88 comp: 10.6; OPRM1 ag: -0.8; HTR2A ag conf: 107.4*

How did O=C(NC(=S)NNC(=O)c1ccc(Cl)cc1Cl)c1cccnc1 do in these assays?
TLR9-MyD88 inh: -6.9; TMEM16A inh: inactive; HTR2A ag: 4.4; NOD2 RIPK2 PPI: -2.5; ANO1 activ: inactive; TLR4 MyD88 comp: 1.0

Results for Cc1ccccc1-n1ncc(C(C)NS(=O)(=O)c2sccc2C)c1C (configuration not stated) ?
TLR9-MyD88 inh: -9.4; TMEM16A inh: inactive; HTR2A ag: 14.8*; NOD2 RIPK2 PPI: -2.9; ANO1 activ: inactive; OPRM1 ag: -0.7; HTR2A ag conf: -3.1

Results for O=C(Nc1ccc2snnc2c1)N1CCSCC1 ?
TLR9-MyD88 inh: -0.6; TMEM16A inh: inactive; HTR2A ag: 17.3*; NOD2 RIPK2 PPI: -0.2; ANO1 activ: inactive; TLR4 MyD88 comp: -8.8; OPRM1 ag: 0.2; HTR2A ag conf: 3.0

How did Cc1nnc(NC(=O)c2nc(S(=O)(=O)Cc3ccccc3)ncc2Cl)s1 do in these assays?
TLR9-MyD88 inh: 2.4; TMEM16A inh: inactive; HTR2A ag: 15.3*; NOD2 RIPK2 PPI: 1.4; ANO1 activ: inactive; OPRM1 ag: 0.1; HTR2A ag conf: -2.0

Results for Cc1c(C)c2ccc(OCC(=O)Nc3ccccn3)cc2oc1=O ?
TLR9-MyD88 inh: 16.4; TMEM16A inh: inactive; HTR2A ag: 17.8*; NOD2 RIPK2 PPI: -0.5; ANO1 activ: inactive; OPRM1 ag: -0.7; HTR2A ag conf: -2.7

What do the screens show for `Cc1c(Cl)c(-c2n[nH]c(=S)n2CC(C)C)nn1C`?
TLR9-MyD88 inh: -8.3; TMEM16A inh: inactive; HTR2A ag: 2.3; NOD2 RIPK2 PPI: 5.9; ANO1 activ: inactive; TLR4 MyD88 comp: 15.0

What do the screens show for `N#Cc1c(-n2cccc2/C=N/O)sc2c1CCCC2`?
TLR9-MyD88 inh: -4.4; TMEM16A inh: inactive; HTR2A ag: 1.5; NOD2 RIPK2 PPI: -8.3; ANO1 activ: inactive; TLR4 MyD88 comp: 12.9

What do the screens show for `Cc1ccc(OCC(=O)OCC(=O)NC2CCCC2)cc1C`?
TLR9-MyD88 inh: 13.2; HTR2A ag: 15.1*; NOD2 RIPK2 PPI: 0.1; ANO1 activ: inactive; OPRM1 ag: -0.2; HTR2A ag conf: 3.5

Results for CN1CCc2cccc3c2[C@H]1Cc1ccc(O)c(O)c1-3 ?
TLR9-MyD88 inh: 0.3; TMEM16A inh: inactive; HTR2A ag: 44.1*; NOD2 RIPK2 PPI: -2.6; ANO1 activ: inactive; TLR4 MyD88 comp: 8.0; OPRM1 ag: -0.3; HTR2A ag conf: 125.0*

What do the screens show for `Cc1cc([N+](=O)[O-])ccc1NC(=O)c1cncc(Br)c1`?
TLR9-MyD88 inh: -6.2; TMEM16A inh: inactive; HTR2A ag: 15.8*; NOD2 RIPK2 PPI: 0.7; ANO1 activ: inactive; TLR4 MyD88 comp: -10.6; OPRM1 ag: -0.5; HTR2A ag conf: -4.9

What do the screens show for `C#CCOCCOCCOCCNc1nc(N2CCN(C(=O)CCCCCCCCCCNC(=O)[C@H](CCCCN)n3cc(CCO)nn3)CC2)nc(N2CCN(C(=O)CCCCCCCCCCNC(=O)[C@H](CCCCN)n3cc(CCO)nn3)CC2)n1`?
TLR9-MyD88 inh: -6.7; TMEM16A inh: inactive; HTR2A ag: -6.7; NOD2 RIPK2 PPI: 7.6; ANO1 activ: inactive

What do the screens show for `CC1CC(C)CN(C(=O)c2ccc3ncsc3c2)C1` (configuration not stated)?
TLR9-MyD88 inh: -7.1; HTR2A ag: 3.0; NOD2 RIPK2 PPI: -12.1; ANO1 activ: inactive

What do the screens show for `CCOC(=O)/C=C1\NC(=O)CS1`?
TLR9-MyD88 inh: 0.9; TMEM16A inh: inactive; HTR2A ag: 7.1; NOD2 RIPK2 PPI: 3.9; ANO1 activ: inactive; TLR4 MyD88 comp: -7.3

How did CCOC(=O)NC(=O)/C(C#N)=N\Nc1cccc(OC)c1 do in these assays?
TLR9-MyD88 inh: 3.5; TMEM16A inh: inactive; HTR2A ag: 8.0; NOD2 RIPK2 PPI: -4.2; ANO1 activ: inactive; TLR4 MyD88 comp: -2.0

Assay outcomes: PubChem BioAssay, several laboratories
